A selection: hits, their analogues and other compounds. The true share with any hit is near 10%.
GLS inhibitor: blocks human kidney-isoform glutaminase activity | GLS enzymatic activity, qHTS titration | hit rate 0.21% among 410,000 | Potency, µM (highest dose often 45.5 µM), actives largely listed as inhibitors
Target sequence (O94925 whole entry, looked up, canonical isoform): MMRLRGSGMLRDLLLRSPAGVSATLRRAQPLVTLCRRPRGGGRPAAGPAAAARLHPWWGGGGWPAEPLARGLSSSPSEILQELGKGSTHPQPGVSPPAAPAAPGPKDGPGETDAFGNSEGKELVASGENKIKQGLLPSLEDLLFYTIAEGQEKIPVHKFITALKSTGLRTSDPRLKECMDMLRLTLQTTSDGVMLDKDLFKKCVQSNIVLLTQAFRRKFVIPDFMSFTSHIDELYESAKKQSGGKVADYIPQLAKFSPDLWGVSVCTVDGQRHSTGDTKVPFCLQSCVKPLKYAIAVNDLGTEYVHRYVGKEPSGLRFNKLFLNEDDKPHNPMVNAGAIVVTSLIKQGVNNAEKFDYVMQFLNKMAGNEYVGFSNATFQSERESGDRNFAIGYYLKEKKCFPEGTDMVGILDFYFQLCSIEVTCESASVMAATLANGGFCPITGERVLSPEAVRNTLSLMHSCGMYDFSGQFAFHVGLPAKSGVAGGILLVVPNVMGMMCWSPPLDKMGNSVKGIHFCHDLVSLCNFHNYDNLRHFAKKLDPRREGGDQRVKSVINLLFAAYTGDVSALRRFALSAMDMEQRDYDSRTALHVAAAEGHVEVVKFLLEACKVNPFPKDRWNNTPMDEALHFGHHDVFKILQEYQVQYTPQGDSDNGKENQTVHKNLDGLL
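hKGA in 45 mM KH2PO4 pH 8.2, 0.02% Tween-20 with pin-transferred compounds; 1 mM L-glutamine (stock) plus glutamate oxidase/HRP/Amplex Red coupling added. Fluorescence read initially and after 30 min at RT.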
G9a inh: blocks human histone lysine methyltransferase G9a | Potency, µM (titrated, usually from 102 µM), usual class: inhibitors | G9a H3K9 monomethylation, AlphaScreen, 2 h | AID 504332 | hit rate 8.8% among 350,000 | Q96KQ7; further: nearly all actives have a fitted effect of over 75% in size
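Methyltransferase reactions run at room temperature for 2 h (20 nM enzyme, 500 nM biotin-H3K9 peptide, 20 uM SAM) after a 15 min compound preincubation; product detected by AlphaScreen beads and anti-H3K9me1 antibody.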
HP1b chromo inh: inhibitors of HP1-beta chromodomain binding to methylated histone tails. P83916. AlphaScreen HP1-beta / biotin-H3K9me3 peptide binding. Potency, µM (series often up to 114 µM), most hits filed as inhibitors. hit rate 0.56% among 390,000. AID 540317; further: nearly all actives have a fitted effect of over 70% in size
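AlphaScreen: HP1-beta (50 nM) preformed 30 min with biotin-H3(1-18)K9me3 peptide (50 nM) in PBS pH 7.4, 0.01% Tween-20. Compound added for 30 min at RT, then streptavidin donor/nickel chelate acceptor beads (10 ug/mL) for 30 min.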
JMJD2A Tudor: inhibitors of human JMJD2A Tudor domain; O75164; AlphaScreen JMJD2A-Tudor / H3K4me3 peptide binding; Potency, µM (doses to about 114 µM), hits mostly inhibitors; hit rate 4.4% among 390,000; further: nearly all actives have a fitted effect of over 50% in size
BAZ2B block: BAZ2B (human) inhibition. Q9UIF8. AlphaScreen BAZ2B-H3K14Ac peptide displacement. Potency, µM (titrated, usually from 114 µM), usual class: inhibitors. hit rate 4.4% among 360,000. AID 504333; further: nearly all actives have a fitted effect of over 60% in size
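AlphaScreen displacement of biotin-H3(5-23)K14Ac peptide (50 nM final) from BAZ2B (50 nM final) in PBS pH 7.4, 0.01% Tween-20; complex preformed 30 min RT, then compounds (top 110 uM) 30 min RT, beads 20 min dark.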
A number is an active result; n = inactive; u = inconclusive; x = no result shown; [ ] = dose if it differs, or a comment. The call rests on the fitted dose curve; in most records, active means well fitted curve in the direction sought with a large enough effect; inconclusive means small, poorly fitted or top-dose-only effect, or another doubt; inactive means no such curve, though single readings can be large; an effect the other way counts as inactive or inconclusive.

SMILES	GLS inhibitor	G9a inh	HP1b chromo inh	JMJD2A Tudor	BAZ2B block
Cc1cccc(NC(=S)N/N=C/C(C)c2ccccc2)c1C (configuration not stated)	n	u	n	u	u
Cc1cc(C(F)F)n2nc(C(=O)Nc3c(C)cccc3C)nc2n1	n	n	n	n	n
Cc1ccccc1NC(=O)c1ccc(Nc2c([N+](=O)[O-])cc([N+](=O)[O-])c3ccccc23)cc1	n	7.9µM	u	u	u
Cc1ccc(C2c3c(oc4ccccc4c3=O)C(=O)N2CCCN2CCOCC2)o1 (configuration not stated)	n	u	n	14.1µM	n
c1ccc2c(C[C@@H]3CNCCN3CC3CCCCC3)cccc2c1	n	n[2.33 µM]	n	u	39.8µM
COC(=O)C1=C(O)/C(=C\c2ccc(CNC(=O)C(=O)Nc3ccc(C)c(C)c3)o2)N=C1C	n	50µM	n	n	n
COC(=O)c1c(C)[nH]c(C(=O)C(C)OC(=O)C2CC(=O)N(c3ccc(C)cc3)C2)c1C (configuration not stated)	n	n[0.0925 µM]	n	n	n
CCCC(=O)N1CCC1(C)C(=O)Nc1ncc(C(=O)OC)s1 (configuration not stated)	n	x	x	x	x
Cc1ccc(/C=C(\C#N)C(=O)Nc2cccc(Br)c2)o1	n	n	n	n	n
COc1ccc(N2CCN(c3ncnc4scc(-c5ccccc5)c34)CC2)cc1	n	7.9µM	u	25µM	14µM
Cc1nc2ccc(S(=O)(=O)N(CC(=O)Nc3ccc(F)cc3F)Cc3ccccc3)cc2s1	n	n	n	n	n
COc1ncc2nc(C)c(=O)n(Cc3cccs3)c2n1	x	n[12.7 µM]	x	x	x
CCn1c(CSCc2ccc(Cl)cc2)n[nH]c1=S	n	3.2µM	n	56µM	n
C=CCOC(=O)C1=C(C)NC(SCC(=O)OCC)=C(C#N)C1c1ccc(O)c(OC)c1 (configuration not stated)	n	31.6µM	n	n	n
CCn1c(SCC(=O)N(C)CC(=O)Nc2cccc(OC)c2)nnc1-c1ccco1	n	n	n	n	n
Cc1ccc(S(=O)(=O)Cn2nnnc2C(CC(C)C)N2CCN(C(=O)c3ccco3)CC2)cc1 (configuration not stated)	n	u	n	n	n
CN(CCCS(=O)(=O)[O-])c1ccc(/C=C/c2ccc3ccccc3[n+]2C)cc1	n	32µM	n	u	u
c1ccc(-c2nc3nc4ccccc4nc3n2Cc2ccco2)cc1	n	15.8µM	n	n	n
CC(C)CN1CCC(C(=O)NCC2CCCO2)CC1 (configuration not stated)	n	10µM	u	7.1µM	56µM
COc1ccc(-c2nc(SC(CC(=O)NCCO)c3cccs3)n[nH]2)cc1 (configuration not stated)	n	45µM	n	n	n
COc1cccc(C2Nc3ccc4ccccc4c3C3=C2C(=O)CC(C)(C)C3)c1OCC(=O)O (configuration not stated)	13µM	n	n	n	n
CCc1nc2ccc(C(=O)NCCCN3CCCC3=O)cn2c1N(C)Cc1ccc(OC)cc1	n	x	x	x	x
O=C(Nc1cccnc1)Nc1ccccc1Cl	n	n[12.7 µM]	n	n	n
COc1ccc(C2CC(=O)c3c([nH]c(C(=O)OC4CCCCCC4)c3C)C2)cc1OC (configuration not stated)	n	n	n	n	n
C=CCOc1ccc(/C=C2/C(=O)ON=C2C)cc1OC	n	50.1µM	n	n	n
SMILES	GLS inhibitor	G9a inh	HP1b chromo inh	JMJD2A Tudor	BAZ2B block
COc1ccc2ccccc2c1/C=N/Nc1cccc(C(=O)O)c1	7.9µM	45µM	n	n	u
CCCCC(CCC(=O)O)(C(=O)OCC)c1csc(Nc2ccc(OCC)cc2)n1 (configuration not stated)	n	31.6µM	n	n	u
O=C(c1cnccn1)N1CCC2(CC1)CCN(c1cccc(-c3ccccc3)c1)CC2	x	n[12.7 µM]	x	x	x
O=C(CN1CCOCC1)N(c1ccccc1)c1ccc2ccccc2c1	n	50µM	n	n	n
Oc1c(Cl)cc(Cl)c2c1NCCC2	11.2µM	u	50.1µM	56.2µM	u
O=C1CCc2cc(S(=O)(=O)Nc3cccnc3)ccc2N1	x	x	x	n	x
C=Cc1ccc(CN2C(=O)N(c3ccc(CC)cc3)S(=O)(=O)c3ccccc32)cc1	n	n	n	n	n
O=C(Cc1ccccc1)NC1CCS(=O)(=O)C1 (configuration not stated)	n	n	n	n	n
Cc1ccc(-n2nnnc2CNC(=O)c2ccccc2)cc1C	n	n	n	n	n
Cc1cc2c(s1)c1cnn(Cc3ccc(C)c(F)c3)c(=O)c1n2C	x	x	x	n	x
CCN(CC)CCNC(=S)Nc1ccc2nc(N3CCOCC3)cc(C)c2c1	n	u	n	n	n
O=C(CC1N=C2c3ccccc3N=C(SCc3ccccc3Cl)N2C1=O)NC1CCCCC1 (configuration not stated)	n	n	n	n	n
CCOc1cc(CN2CCN(C(=O)c3cccc4ccccc34)CC2)ccc1OC	n	22µM	u	20µM	50µM
Cn1c(=S)[nH]c2scc(-c3cccs3)c2c1=O	n	10µM	n	u	n
CC(=O)c1c(C)[nH]c(C(=O)CSc2nnc(NC3CC3)s2)c1C	n	50µM	n	n	n
[O-][n+]1cccc(CO)c1	n	n[12.7 µM]	x	x	x
C(=N\Nc1ccccn1)/c1ccc(N2CCOCC2)cc1	u	n	n	u	u
CN(C(=O)Nc1ccccc1)C1CCS(=O)(=O)C1 (configuration not stated)	n	n	n	n	n
CCCc1nc2c(C)ccc(C)c2c(N)c1CC	n	u	u	2.8µM	n
CCCc1nc2c3ccccc3ccn2c1Cc1cccc(F)c1	n	x	x	x	x
COc1ccc(/C=C2\SC(N)=NC2=O)cc1Cl	n	n	n	n	n
O=C(Cc1ccc(Cl)cc1)Nc1ncc([N+](=O)[O-])s1	n	35µM	n	n	n
Cc1ccc(CN(C)C(=O)CCc2nc3sc4c(c3c(=O)[nH]2)CCCC4)o1	n	x	n	71µM	n
COc1ccc(N=NC2C(=O)N(c3ccccc3)N=C2C)cc1 (configuration not stated)	n	u	7.1µM	7.9µM	1.6µM
O=c1nc2ccccn2c2ccc(S(=O)(=O)N3CCCCC3)cc12	n	45µM	n	n	n
SMILES	GLS inhibitor	G9a inh	HP1b chromo inh	JMJD2A Tudor	BAZ2B block
CCOc1cc(C2Nc3ccccc3C(=O)N2Cc2ccco2)ccc1OCc1ccccc1Cl (configuration not stated)	x	x	n	n	x
COc1ccc(C2C=C(c3ccc(Br)cc3)Nc3nc(N4C(=O)CCC4=O)nn32)cc1 (configuration not stated)	n	35µM	n	u	u
Cc1ccc(-n2c(SCC(=O)NCC3CCCO3)nnc2-c2ccoc2C)cc1 (configuration not stated)	n	u	n	n	n
CC(=O)c1cccc(N(CC(=O)NC2CCCCC2)C(=O)CCC(=O)Nc2nc(C)cs2)c1	n	n	n	n	n
CCCC(=O)Nc1ccc2nn(-c3ccc(CC)cc3)nc2c1	n	u	n	n	n
O=[S+]([O-])(c1c(F)cccc1F)N1CCN([S+](=O)([O-])c2c(F)c(F)c(F)c(F)c2F)CC1	x	x	x	n	x
COc1ccccc1-c1nc(C#N)c(N2CCN(c3cccc(Cl)c3)CC2)o1	n	0.708µM	u	u	n

Source: PubChem BioAssay (National Center for Advancing Translational Sciences (NCATS))
